Laboratory results: PubChem BioAssay (EPA / NIEHS)
Results filed as inconclusive are left out. Active and inactive are the calls of the source. Rule for the calls, unless noted: active = hit-call score of the fitted dose curve at least 0.9, where 1 is the maximum; inconclusive = response in the unintended direction; inactive = score below 0.9.

Columns and labels:
[1] = ATG_TCF_b_cat_CIS: Attagene CIS-FACTORIAL HepG2 Assay for human T-Cell-Factor with beta-catenin (TCF/b-cat) (AID 2282965; active = hit-call score of the fitted dose curve at least 0.9, where 1 is the maximum; inactive = score below 0.9); conditions: HepG2 TCF/beta-catenin cis-reporter transcription, actives raise or lower the signal
In short: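 HepG2 cells transiently transfected with cis-promoter-driven multiplexed reporter units; reporter mRNA measured 24 h after dosing by RT-PCR, FAM labelling, HpaI digestion and capillary electrophoresis. Bidirectional fitting relative to DMSO baseline.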

[2] = ATG_TAL_CIS: Attagene CIS-FACTORIAL HepG2 Assay for human TAL Basal Promoter (AID 2282966; active = hit-call score of the fitted dose curve at least 0.9, where 1 is the maximum; inactive = score below 0.9;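 note: background control endpoint measuring basal TAL promoter reporter mRNA not a specific factor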); conditions: HepG2 Attagene cis-factorial TAL promoter reporter; actives raise or lower the signal
In short: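 In this cell-based multiplex, HepG2 liver cells bearing cis-promoter reporter constructs are dosed for 24 hours. Total RNA is reverse-transcribed and amplified, labelled fragments are sized by capillary electrophoresis, and signal changes are fitted bidirectionally versus DMSO.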

[3] = ATG_TGFb_CIS: Attagene CIS-FACTORIAL HepG2 Assay for human Transforming Growth Factor (TGF) (AID 2282967; active = hit-call score of the fitted dose curve at least 0.9, where 1 is the maximum; inactive = score below 0.9); conditions: HepG2 Attagene CIS TGFb reporter, mRNA transcription; actives raise or lower the signal
In short: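 Liver HepG2 line, cis-factorial reporter panel, 24 h dosing. Quantitation: RT-PCR products labeled with 6-FAM, cut with HpaI, resolved by capillary electrophoresis; DMSO-referenced bidirectional analysis.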

[4] = ATG_VDRE_CIS: Attagene CIS-FACTORIAL HepG2 Assay for human Vitamin D Receptor Element (VDRE) (AID 2282968; active = hit-call score of the fitted dose curve at least 0.9, where 1 is the maximum; inactive = score below 0.9); conditions: HepG2 VDRE cis-reporter transcription, actives raise or lower the signal
In short: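 Transiently transfected HepG2 cells carrying cis-regulated reporter transcription units were exposed for 24 h. Reporter mRNA was measured by RT-PCR with fluorescent labelling and capillary electrophoresis, and fitted in both directions against DMSO.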

[5] = target: Nuclear receptor subfamily 1 group I member 3 (Homo sapiens) (UniProt Q14994); test: ATG_CAR_TRANS: Attagene TRANS-FACTORIAL HepG2 Assay for human Constitutive Androstane Receptor (CAR) (AID 2282969); conditions: HepG2 Attagene TRANS-FACTORIAL CAR reporter;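 note: activators raise reporter mRNA above DMSO so AC50 marks induction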
In short: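 HepG2 cells transiently transfected with GAL4-UAS reporter units; TRANS format reads activity of exogenous chimeric NR-Gal4 protein. After 24 h dosing, reporter mRNA quantified by RT-PCR, 6-FAM labelling and capillary electrophoresis; gain of signal fitted against DMSO.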

[6] = target: Estrogen receptor (Homo sapiens) (UniProt P03372); test: ATG_ERa_TRANS: Attagene TRANS-FACTORIAL HepG2 Assay for human Estrogen Receptor alpha (ERa) (AID 2282970); conditions: HepG2 Attagene TRANS ERa GAL4 reporter, mRNA
In short: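 After 24 h of compound treatment, RNA from HepG2 cells bearing transfected GAL4-UAS reporter constructs is converted to cDNA, amplified and fluorescently labelled. Capillary electrophoresis resolves the ERa-linked reporter; DMSO serves as negative control.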

[7] = target: X-box-binding protein 1 (Homo sapiens) (UniProt P17861); test: ATG_Xbp1_CIS: Attagene CIS-FACTORIAL HepG2 Assay for human X-box Binding Protein 1 (XBP1) (AID 2282972; active = hit-call score of the fitted dose curve at least 0.9, where 1 is the maximum; inactive = score below 0.9); conditions: HepG2 XBP1 cis-element reporter, Attagene multiplex; actives raise or lower the signal
In short: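 HepG2 cells transiently transfected with multiple cis-element reporter units report endogenous TF activity; 24 h exposure, then reporter mRNA measured by RT-PCR, 6-FAM labelling, HpaI digestion and capillary electrophoresis. Bidirectional fitting versus DMSO.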

[8] = ATG_M_19_TRANS: Attagene TRANS-FACTORIAL HepG2 Assay for M19 Transcription Factor (Internal Marker) (AID 2282974); conditions: HepG2 Attagene TRANS-FACTORIAL M19 internal marker reporter
In short: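 Reporter mRNA induction was measured in transfected HepG2 cells 24 h after dosing. Endpoint fitted upward relative to DMSO and serves as a background control within the multiplexed TRANS panel.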

[9] = target: Glucocorticoid receptor (Homo sapiens) (UniProt P04150); test: ATG_GR_TRANS: Attagene TRANS-FACTORIAL HepG2 Assay for human Glucocorticoid Receptor (GR) (AID 2282978); conditions: HepG2 Attagene TRANS GR reporter, mRNA transcription;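 note: activators score as hits since higher reporter transcript over DMSO is fitted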
In short: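 Reporter transcript levels, detected by fluorescence after RT-PCR and capillary electrophoresis, served as the endpoint. HepG2 cells bearing transfected GAL4-UAS reporters responsive to NR-GAL4 chimeras were incubated with compound 24 h; DMSO defined baseline.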

[10] = target: Oxysterols receptor LXR-alpha (Homo sapiens) (UniProt Q13133); test: ATG_LXRa_TRANS: Attagene TRANS-FACTORIAL HepG2 Assay for human Liver X Receptor alpha (LXRa) (AID 2282980); conditions: HepG2 Attagene TRANS reporter, LXRa transactivation
In short: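 Read-out: reporter transcript levels by RT-PCR plus capillary electrophoresis, fluorescence intensity. Transiently transfected HepG2, exogenous NR-GAL4 chimera, GAL4-UAS reporters; 24 h compound exposure. Activity = increase over DMSO negative control.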

[11] = ATG_M_06_TRANS: Attagene TRANS-FACTORIAL HepG2 Assay for M06 Transcription Factor (Internal Marker) (AID 2282983); conditions: HepG2 Attagene TRANS M06 internal marker reporter
In short: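 After a 24 h chemical treatment of transfected HepG2, RNA underwent DNase I treatment, reverse transcription and reporter-specific PCR; labelled, HpaI-digested products were sized by capillary electrophoresis. Signal increase relative to DMSO defined activity.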

[12] = target: Nuclear receptor subfamily 4 group A member 2 (Homo sapiens) (UniProt P43354); test: ATG_NURR1_TRANS: Attagene TRANS-FACTORIAL HepG2 Assay for human Nuclear Receptor Related Protein 1 (NURR1) (AID 2282985); conditions: HepG2 Attagene TRANS reporter, mRNA readout
In short: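 HepG2 cells transiently transfected with NURR1-Gal4 chimera and GAL4-UAS reporter units; after 24 hr compound exposure, reporter mRNA quantified by RT-PCR and capillary electrophoresis; gain of signal fitted against DMSO.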

[13] = target: Transcriptional activator Myb (Homo sapiens) (UniProt P10242); test: ATG_Myb_CIS: Attagene CIS-FACTORIAL HepG2 Assay for human Myeloblastosis (Myb) Proto-Oncogene Transcription Factor (AID 2282986; active = hit-call score of the fitted dose curve at least 0.9, where 1 is the maximum; inactive = score below 0.9); conditions: HepG2 Attagene CIS-FACTORIAL Myb reporter transcription; actives raise or lower the signal
In short: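 Transiently transfected HepG2 cells, treated 24 h. Reporter mRNA quantified by RT-PCR/capillary electrophoresis; bidirectional fit relative to DMSO.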

[14] = target: Oxysterols receptor LXR-beta (Homo sapiens) (UniProt P55055); test: ATG_LXRb_TRANS: Attagene TRANS-FACTORIAL HepG2 Assay for human Liver X Receptor beta (LXRb) (AID 2282981); conditions: HepG2 Attagene TRANS GAL4-LXRb reporter, mRNA
In short: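 HepG2 cells transiently transfected with GAL4-UAS reporter units for chimeric NR-Gal4 proteins, dosed for 24 h. Reporter transcripts measured by RT-PCR and capillary electrophoresis; gain-of-signal fitting relative to DMSO.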

[15] = ATG_GAL4_TRANS: Attagene TRANS-FACTORIAL HepG2 Assay for GAL4 (Internal Marker) (AID 2282976); conditions: HepG2 Attagene TRANS GAL4 internal marker reporter
In short: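 RT-PCR/capillary electrophoresis readout of reporter mRNA. HepG2, transient MRTU transfection (GAL4-UAS reporters), 24 h compound exposure. Background-control endpoint, positive direction vs DMSO baseline.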

[16] = target: Estrogen-related receptor gamma (Homo sapiens) (UniProt P62508); test: ATG_ERRg_TRANS: Attagene TRANS-FACTORIAL HepG2 Assay for human Estrogen-Related Receptor gamma (ERRg) (AID 2282977); conditions: HepG2 Attagene TRANS reporter, ERRg transactivation;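 note: hits increase reporter signal over DMSO so potencies reflect activators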
In short: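 Transfect HepG2 with multiple GAL4-UAS reporter transcription units; dose chemicals 24 h; isolate RNA, reverse-transcribe with oligo(dT), PCR-amplify, label with 6-FAM, digest with HpaI; size fragments by capillary electrophoresis. DMSO serves as negative control.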

[17] = target: Hepatocyte nuclear factor 4-alpha (Homo sapiens) (UniProt P41235); test: ATG_HNF4a_TRANS: Attagene TRANS-FACTORIAL HepG2 Assay for human Hepatocyte Nuclear Factor 4 alpha (HNF4a) (AID 2282982); conditions: HepG2 HNF4a transactivation reporter, mRNA readout
In short: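 HepG2 cells transiently transfected with HNF4a-Gal4 chimera and GAL4-UAS reporter units, dosed for 24 h. Reporter mRNA measured by RT-PCR, fluorescent primer extension and capillary electrophoresis; gain-of-signal fitted relative to DMSO.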

[18] = ATG_M_32_TRANS: Attagene TRANS-FACTORIAL HepG2 Assay for M32 Transcription Factor (Internal Marker) (AID 2282984); conditions: HepG2 Attagene TRANS M32 internal marker reporter;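 note: transcript level of a background control reporter unit measured by RT-PCR and capillary electrophoresis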
In short: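 HepG2 cells transiently transfected with GAL4-UAS reporter units, dosed for 24 hours. Reporter mRNA quantified by RT-PCR, 6-FAM labelling, HpaI digestion and capillary electrophoresis; internal-marker signal fitted upward relative to DMSO.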

[19] = target: Bile acid receptor (Homo sapiens) (UniProt Q96RI1); test: ATG_FXR_TRANS: Attagene TRANS-FACTORIAL HepG2 Assay for Farnesoid X Receptor (FXR) (AID 2282979); conditions: HepG2 Attagene TRANS FXR-GAL4 reporter transcription;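 note: hits raise reporter mRNA above DMSO so AC50 marks FXR activation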
In short: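 Read-out: fluorescent reporter transcripts quantified by capillary electrophoresis after RT-PCR of total RNA. Source cells were HepG2 transiently carrying chimeric NR-GAL4 plus GAL4-UAS reporter units, dosed 24 h. Activity fitted upward relative to DMSO baseline.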

[20] = target: Steroid hormone receptor ERR1 (Homo sapiens) (UniProt P11474); test: ATG_ERRa_TRANS: Attagene TRANS-FACTORIAL HepG2 Assay for human Estrogen-Related Receptor alpha (ERRa) (AID 2282971); conditions: HepG2 Attagene TRANS reporter, ERRa transactivation
In short: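 Transfected HepG2, 24 h dosing, ERRa-Gal4 chimera driving GAL4-UAS reporter. Readout: reporter mRNA via RT-PCR plus capillary electrophoresis (fluorescence). Positive direction vs DMSO control.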

Measured: AC50

Chain of Nuclear receptor subfamily 4 group A member 2 (Homo sapiens) (P43354 whole entry, looked up, the tested form may be a part): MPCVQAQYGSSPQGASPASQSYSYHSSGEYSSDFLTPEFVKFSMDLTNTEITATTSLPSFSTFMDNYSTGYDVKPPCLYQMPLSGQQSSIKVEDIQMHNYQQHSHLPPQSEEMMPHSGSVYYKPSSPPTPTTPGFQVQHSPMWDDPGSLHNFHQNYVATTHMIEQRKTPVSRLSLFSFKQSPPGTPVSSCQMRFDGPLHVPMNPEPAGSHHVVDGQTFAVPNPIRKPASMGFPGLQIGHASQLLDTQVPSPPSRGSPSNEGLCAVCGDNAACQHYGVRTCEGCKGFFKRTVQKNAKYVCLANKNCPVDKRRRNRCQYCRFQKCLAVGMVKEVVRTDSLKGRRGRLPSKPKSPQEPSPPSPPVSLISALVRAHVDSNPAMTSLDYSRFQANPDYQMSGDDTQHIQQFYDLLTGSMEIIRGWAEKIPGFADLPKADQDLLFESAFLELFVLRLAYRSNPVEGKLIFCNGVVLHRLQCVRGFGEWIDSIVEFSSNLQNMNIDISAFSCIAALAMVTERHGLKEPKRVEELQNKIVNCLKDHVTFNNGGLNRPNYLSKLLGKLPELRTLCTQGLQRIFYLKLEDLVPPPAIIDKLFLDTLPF
Chain of Nuclear receptor subfamily 1 group I member 3 (Homo sapiens) (Q14994 whole entry, looked up, the tested form may be a part): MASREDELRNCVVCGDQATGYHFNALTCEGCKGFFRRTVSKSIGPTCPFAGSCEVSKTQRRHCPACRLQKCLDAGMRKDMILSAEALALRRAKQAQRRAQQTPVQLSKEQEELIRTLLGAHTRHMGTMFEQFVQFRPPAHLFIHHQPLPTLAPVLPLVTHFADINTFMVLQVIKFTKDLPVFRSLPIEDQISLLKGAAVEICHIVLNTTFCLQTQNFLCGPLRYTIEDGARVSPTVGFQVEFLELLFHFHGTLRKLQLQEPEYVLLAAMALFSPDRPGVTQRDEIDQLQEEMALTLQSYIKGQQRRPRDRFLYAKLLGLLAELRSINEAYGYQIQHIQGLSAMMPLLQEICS
Chain of X-box-binding protein 1 (Homo sapiens) (P17861 whole entry, looked up): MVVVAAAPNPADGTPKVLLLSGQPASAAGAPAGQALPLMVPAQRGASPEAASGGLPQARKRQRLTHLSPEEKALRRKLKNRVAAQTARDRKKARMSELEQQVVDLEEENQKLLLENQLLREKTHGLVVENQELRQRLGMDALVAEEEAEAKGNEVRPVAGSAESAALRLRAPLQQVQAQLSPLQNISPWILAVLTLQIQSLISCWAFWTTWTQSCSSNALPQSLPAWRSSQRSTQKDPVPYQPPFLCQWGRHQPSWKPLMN
Chain of Transcriptional activator Myb (Homo sapiens) (P10242 whole entry, looked up): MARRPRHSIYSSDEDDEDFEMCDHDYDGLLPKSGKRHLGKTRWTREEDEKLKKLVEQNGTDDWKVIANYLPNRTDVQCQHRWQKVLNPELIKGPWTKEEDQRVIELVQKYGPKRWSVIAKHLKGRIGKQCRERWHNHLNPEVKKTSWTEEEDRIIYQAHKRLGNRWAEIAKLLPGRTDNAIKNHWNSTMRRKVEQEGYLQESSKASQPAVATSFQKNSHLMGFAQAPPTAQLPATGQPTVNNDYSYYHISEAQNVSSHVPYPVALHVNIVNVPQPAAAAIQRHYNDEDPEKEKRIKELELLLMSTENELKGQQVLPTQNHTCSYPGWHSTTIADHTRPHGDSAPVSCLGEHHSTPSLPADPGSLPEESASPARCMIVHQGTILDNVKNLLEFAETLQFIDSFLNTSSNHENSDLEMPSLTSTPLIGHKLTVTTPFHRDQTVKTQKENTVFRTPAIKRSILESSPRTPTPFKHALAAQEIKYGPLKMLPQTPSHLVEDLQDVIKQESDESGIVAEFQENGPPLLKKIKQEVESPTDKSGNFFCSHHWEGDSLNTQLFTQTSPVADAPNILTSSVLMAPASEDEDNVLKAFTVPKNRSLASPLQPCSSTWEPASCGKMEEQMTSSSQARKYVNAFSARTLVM
Chain of Estrogen receptor (Homo sapiens) (P03372 whole entry, looked up, the tested form may be a part): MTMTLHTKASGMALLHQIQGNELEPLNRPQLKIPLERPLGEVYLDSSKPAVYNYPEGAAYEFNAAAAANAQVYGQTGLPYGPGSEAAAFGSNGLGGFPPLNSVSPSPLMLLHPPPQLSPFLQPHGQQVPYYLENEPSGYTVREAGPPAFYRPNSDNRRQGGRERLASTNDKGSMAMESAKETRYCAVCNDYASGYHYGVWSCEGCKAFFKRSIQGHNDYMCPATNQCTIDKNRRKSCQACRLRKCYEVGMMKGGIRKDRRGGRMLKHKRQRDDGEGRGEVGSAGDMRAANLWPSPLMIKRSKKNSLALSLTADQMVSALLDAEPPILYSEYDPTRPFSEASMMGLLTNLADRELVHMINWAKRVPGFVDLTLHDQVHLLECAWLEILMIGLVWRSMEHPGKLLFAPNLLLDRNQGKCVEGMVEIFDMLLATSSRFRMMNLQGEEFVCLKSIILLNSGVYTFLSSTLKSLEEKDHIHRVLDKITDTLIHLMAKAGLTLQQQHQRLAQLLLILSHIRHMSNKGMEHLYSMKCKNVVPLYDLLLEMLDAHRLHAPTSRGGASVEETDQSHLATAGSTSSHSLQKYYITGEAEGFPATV
Chain of Glucocorticoid receptor (Homo sapiens) (P04150 whole entry, looked up, the tested form may be a part): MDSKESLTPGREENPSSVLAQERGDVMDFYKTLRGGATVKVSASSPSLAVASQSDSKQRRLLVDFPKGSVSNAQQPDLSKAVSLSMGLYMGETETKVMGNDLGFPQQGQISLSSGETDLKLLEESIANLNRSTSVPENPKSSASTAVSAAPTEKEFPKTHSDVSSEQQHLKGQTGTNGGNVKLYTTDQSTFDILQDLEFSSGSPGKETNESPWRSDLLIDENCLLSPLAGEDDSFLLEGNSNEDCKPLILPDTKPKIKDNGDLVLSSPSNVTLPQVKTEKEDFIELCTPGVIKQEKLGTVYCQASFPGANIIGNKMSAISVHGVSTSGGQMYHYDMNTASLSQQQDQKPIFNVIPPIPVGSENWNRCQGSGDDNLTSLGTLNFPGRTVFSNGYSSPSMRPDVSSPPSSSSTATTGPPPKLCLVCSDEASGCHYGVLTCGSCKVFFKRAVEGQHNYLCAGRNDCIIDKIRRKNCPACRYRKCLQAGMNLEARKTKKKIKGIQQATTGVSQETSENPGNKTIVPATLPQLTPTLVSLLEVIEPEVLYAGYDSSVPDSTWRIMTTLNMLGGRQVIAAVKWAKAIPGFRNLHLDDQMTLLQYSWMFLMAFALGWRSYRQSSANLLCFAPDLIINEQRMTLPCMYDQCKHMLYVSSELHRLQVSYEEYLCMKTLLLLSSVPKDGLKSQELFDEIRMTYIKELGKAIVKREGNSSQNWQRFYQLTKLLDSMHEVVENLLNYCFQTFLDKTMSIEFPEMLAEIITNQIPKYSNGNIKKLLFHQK
Chain of Oxysterols receptor LXR-beta (Homo sapiens) (P55055 whole entry, looked up, the tested form may be a part): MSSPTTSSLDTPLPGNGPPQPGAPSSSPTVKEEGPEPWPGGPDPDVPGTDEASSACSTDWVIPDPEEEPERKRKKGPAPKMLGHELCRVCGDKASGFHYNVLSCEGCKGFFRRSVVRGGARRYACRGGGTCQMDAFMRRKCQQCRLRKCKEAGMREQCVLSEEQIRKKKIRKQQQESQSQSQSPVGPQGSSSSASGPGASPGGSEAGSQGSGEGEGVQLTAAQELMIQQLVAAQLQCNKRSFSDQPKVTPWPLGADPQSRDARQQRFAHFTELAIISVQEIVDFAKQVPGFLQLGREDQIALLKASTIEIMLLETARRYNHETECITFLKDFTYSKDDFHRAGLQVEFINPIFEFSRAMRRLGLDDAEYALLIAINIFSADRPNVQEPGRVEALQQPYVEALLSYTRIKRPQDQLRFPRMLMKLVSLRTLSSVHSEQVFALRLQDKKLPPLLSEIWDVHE
Chain of Oxysterols receptor LXR-alpha (Homo sapiens) (Q13133 whole entry, looked up, the tested form may be a part): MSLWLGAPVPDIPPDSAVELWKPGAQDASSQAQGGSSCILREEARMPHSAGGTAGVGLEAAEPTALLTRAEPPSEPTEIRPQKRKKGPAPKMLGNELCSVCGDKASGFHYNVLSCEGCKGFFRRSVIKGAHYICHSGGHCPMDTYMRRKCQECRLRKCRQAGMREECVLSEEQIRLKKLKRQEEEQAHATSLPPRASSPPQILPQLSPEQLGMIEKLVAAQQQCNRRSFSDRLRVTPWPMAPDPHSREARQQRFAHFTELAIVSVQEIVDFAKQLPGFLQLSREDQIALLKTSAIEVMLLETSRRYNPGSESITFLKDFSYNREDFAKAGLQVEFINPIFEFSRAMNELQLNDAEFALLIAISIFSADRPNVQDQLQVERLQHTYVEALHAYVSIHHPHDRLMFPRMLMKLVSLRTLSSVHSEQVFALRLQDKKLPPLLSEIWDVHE
Chain of Estrogen-related receptor gamma (Homo sapiens) (P62508 whole entry, looked up, the tested form may be a part): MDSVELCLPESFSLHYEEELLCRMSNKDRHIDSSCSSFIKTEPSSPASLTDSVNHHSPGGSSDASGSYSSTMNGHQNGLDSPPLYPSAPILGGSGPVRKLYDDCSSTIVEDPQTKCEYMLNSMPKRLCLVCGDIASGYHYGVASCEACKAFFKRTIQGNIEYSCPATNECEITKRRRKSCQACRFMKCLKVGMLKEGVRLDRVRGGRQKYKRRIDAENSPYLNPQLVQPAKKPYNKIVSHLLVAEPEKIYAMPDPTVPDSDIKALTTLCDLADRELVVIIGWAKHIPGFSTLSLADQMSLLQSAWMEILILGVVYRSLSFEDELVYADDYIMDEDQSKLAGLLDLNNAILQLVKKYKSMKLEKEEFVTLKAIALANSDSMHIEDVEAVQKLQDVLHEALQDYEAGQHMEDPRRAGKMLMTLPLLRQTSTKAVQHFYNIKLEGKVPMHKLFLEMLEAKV

O=C(OCCc1ccccc1)c1ccccc1
not listed: [14] | [15] | [16] | [17] | [18] | [19] | [20]
inactive: all other assays above

CC(=O)CCC1=C(C)CCCC1(C)C
active: [6] 13 µM
not listed: [15] | [16] | [17] | [18] | [19] | [20]
inactive: all other assays above

CC(=O)OC1CCCCC1C(C)(C)C (centres undefined)
not listed: [10] | [11] | [16] | [17] | [18] | [19] | [20]
inactive: all other assays above

CC(C)c1cccc(C(C)C)c1N
not listed: [19] | [20]
inactive: all other assays above

Oc1ccc(-c2ccccc2)c(Cl)c1
active: [4] 33.4 µM | [6] 9.14 µM | [7] 33.4 µM
not listed: [11] | [12] | [15] | [16] | [17] | [19] | [20]
inactive: all other assays above

CCNc1nc(NC(C)(C)C)nc(OC)n1
active: [4] 19.3 µM
not listed: [10] | [11] | [12] | [16] | [17] | [18] | [20]
inactive: all other assays above

O=C1CCCN1C1CCCCC1
inactive: [1] | [2] | [3] | [4] | [5] | [6] | [7] | [8] | [16] | [19] | [13]

CC/C=C\CCOC(=O)c1ccccc1O
not listed: [9] | [10] | [11] | [12] | [14] | [16] | [18] | [19]
inactive: all other assays above

CC(C)c1ccc(O)c(C(C)C)c1
active: [6] 33.4 µM
not listed: [9] | [14] | [15] | [16] | [17] | [19] | [20]
inactive: all other assays above

CCCC(CC)c1ccccc1 (centres undefined)
active: [6] 55.3 µM
inactive: [1] | [2] | [3] | [4] | [5] | [7] | [8] | [9] | [10] | [13]

O=C(Cl)c1ccc(C(=O)Cl)cc1
not listed: [11] | [14] | [16] | [17] | [18] | [19] | [20]
inactive: all other assays above
